# A selection: hits, their analogues and other compounds. The true share with any hit is near 3.8%.
# Nrf2 inh: blocks Nrf2 signaling | Potency, µM (doses to about 46 µM), for inactives: top-dose activity change, negative = inhibition, most hits filed as inhibitors | actives 2.1% (n = 360,000) | A549 ARE-Fluc reporter, luciferase luminescence, 18-24 h; also: % is scaled to controls: 0 for no effect and ±100 for the full control effect; nearly all actives have a fitted effect of over 60% in size
#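 Quantitative HTS in A549 cells stably bearing an antioxidant response element-firefly luciferase construct. Inhibition of Nrf2-driven transcription was scored by luminescence after 18-24 h of compound exposure at 37 °C.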
# HepG2 viability: counter-screen for TGF-b inhibitors: cytotoxicity in HepG2 cells | HepG2 CAGA-GFP viability, ATP luminescence, 18 h | Potency, µM (top dose mostly 46.1 µM), for inactives: at the highest dose activity change, negative = cytotoxicity, usual class: cytotoxic | actives 0.76% (n = 410,000)
#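 CellTiter-Glo luminescence gave cytotoxicity after 18 hours at 37 degrees C. The cells were HepG2 CAGA-GFP in 1% FBS DMEM, stimulated with 500 pg/mL TGF-beta after compound addition. %Activity was normalised to no-cell wells (complete cell-killing) and DMSO (no toxicity), and curves were fitted and classified.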
# TGFb SMAD3 inh: TGF-b pathway inhibition. HepG2 CAGA-GFP TGF-b/SMAD3 reporter, GFP fluorescence, 18 h; TGF-beta stimulated, 500 pg/mL final. Potency, µM (top dose mostly 46.1 µM), for inactives: at the top dose activity, negative = inhibition, actives largely listed as inhibitors. actives 1.2% (n = 410,000). AID 588855; also: % is scaled to controls: 0 for no effect and ±100 for the full control effect; nearly all actives have a fitted effect of over 65% in size
#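 HEPG2 CAGA-GFP cells (1000/well, DMEM with 1% FBS) were pre-incubated 2 h at 37 degrees C, given compound by pin tool, then stimulated with TGF-beta at 500 pg/mL final for 18 h before per-cell GFP fluorescence imaging.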
# ATXN viability: cell viability loss in ATXN counter-screen; Potency, µM (highest dose often 56.7 µM), usual class: cytotoxic; actives 0.49% (n = 400,000); S2 cells (HEK-293 line with an ATXN2-luciferase reporter) viability, CellTiter-Fluor protease fluorescence, 24 h; AID 651635; also: nearly all actives have a fitted effect of over 40% in size
# A549 viability: kills or reduces viability of A549 cells in Nrf2 counter-screen | A549 ARE-Fluc cells, CellTiter-Fluor viability, 18-24 h | Potency, µM (series often up to 46 µM), inactives show top-dose activity change, negative = cytotoxicity, usual class: inhibitors | actives 0.16% (n = 390,000) | AID 504648; also: % is scaled to controls: 0 for no effect and ±100 for the full control effect
#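 A549 ARE-Fluc cells in 5% FBS OPTI-MEM, 5000 cells/well, rested 2 h then exposed to compounds in concentration-response for 18-24 h at 37 °C. Viability by CellTiter-Fluor fluorescence (Ex 405/Em 525) after 30 min; luciferase luminescence (BugLite, 15 min, RT) read afterwards.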
# ATXN2 expr inh: ATXN2 expression inhibition. HEK-293 ATXN2-luciferase reporter, luminescence, 24 h. Potency, µM (highest dose often 57 µM), for the others: top-dose activity change, negative = inhibition, most hits filed as inhibitors. actives 0.72% (n = 360,000). AID 1745845; also: % is scaled to controls: 0 for no effect and ±100 for the full control effect; nearly all actives have a fitted effect of over 55% in size
#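 ATXN2-luciferase reporter cells (luciferase flanked by upstream and downstream ATXN2 gene portions) were treated 24 h at 37 °C with compounds at up to 57 uM. SteadyGlo luminescence gave expression; GF-AFC fluorescence gave viability.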
# Numbers without * were called inactive; i = inactive; u = inconclusive; x = not tested or not shown; ! = not active in a repeat; [ ] = remark or other dose. Calls follow the shape of the dose curve; as a rule, active = well fitted curve in the direction sought with a large enough effect; inconclusive = small, poorly fitted or top-dose-only effect, or another doubt; inactive = no such curve, though single readings can be large; an effect the other way counts as inactive or inconclusive. Potency is read from the fitted curve at half-maximal effect.
SMILES,Nrf2 inh,HepG2 viability,TGFb SMAD3 inh,ATXN viability,A549 viability,ATXN2 expr inh
Cc1ccnc(NC(=O)c2ccc(S(=O)(=O)N3CCCCCC3)cc2)c1,u,2.2µM*,-23%,i,-12%,33%
Cc1cccc(Cn2cc3c(=O)n(CC(=O)Nc4ccc(C)c(F)c4)nc-3c3cc(F)ccc32)c1,28%,-17%,-23%,i,0%,-3%
Cc1cc(C)c(S(=O)(=O)NCC(c2cccs2)S(=O)(=O)c2ccccc2)c(C)c1 (stereo unspecified),x,6.3µM*,5.6µM*,x,7%,x
O=[N+]([O-])c1ccc(N=Nc2ncc[nH]2)cc1,u,-14%,-11%,1.3µM*,u,x
CCOC(=O)c1c(NC(=O)c2ccc(S(=O)(=O)N3CCCC(C)C3)cc2)sc2c1CC(C)(C)NC2(C)C (stereo unspecified),x,13µM*,u,x,-8%,u
CCOc1ccc2nc3cc(N=Nc4ccc(N)nc4N)ccc3c(N)c2c1,u,14µM*,u,x,-14%,u
CCOC(=O)C1=C(COC(=O)c2ccc(Br)c(S(=O)(=O)N3CCOCC3)c2)NC(=O)NC1C (stereo unspecified),u,-14%,-12%,i,-9%,5%
Nc1ccc2c(c1)C(=O)C(=O)c1ccccc1-2,x,4µM*,u,6.3µM*,u,4.5µM*
CCn1nc(NC(=O)c2ccco2)c2cc3ccccc3nc21,2%,-9%,-1%,x,-5%[1.84 µM],3%
CCCCNc1c(-c2ccc(SC(C)CC)c(OC)c2)nc2ccc(Cl)cn12 (stereo unspecified),-12%,-5%,u,i,-13%,5%
Cc1[nH]nc(-c2cccnc2)c1N=NN(C)C,u,14µM*,u,x,u,0%
CCCN1C(=O)C(=O)c2cc(C)ccc21,8%,7%,4%,u,1%,0%
CN1CCC2(CC1)N=C(c1ccc(F)cc1)C(=S)N2C(=O)c1ccc(C(C)(C)C)cc1,u,-55%,u,u,-11%,32µM*
O=C(Nc1ccc2c(c1)OCO2)C1Cc2c(-c3ccccc3Oc3ccccc3)ccnc2O1 (stereo unspecified),x,-18%,-19%,u,x,u
C[C@@H](Nc1nc(Cl)nc2nc[nH]c12)c1ccccc1,u,-16%,-10%,x,4%,x
CCOc1ccc(Nc2nc(C)c(NC(=O)c3ccc(C)cc3)c(Nc3ccc(OCC)cc3)n2)cc1,-4%,-16%,u,u,1%,0%
CC1=C(CC(=O)c2ccccc2)C(=O)c2ccccc2C1=O,24%,6.3µM*,6.3µM*,i,u,6%
COc1cc2c3nnc(-c4ccccc4)c-3cn(Cc3ccccc3F)c2cc1OC,-13%,-62%,44%,x,5%,-19%[11.3 µM]
CC(C)CNc1ncnc2onc(-c3ccc(Cl)cc3)c12,-8%,0%,4%,i,1%,1%
CC1(C(=O)Nc2ccc(Cl)c(C(F)(F)F)c2)Cc2c(-c3ccccc3)ccnc2O1 (stereo unspecified),x,-27%,u,i,x,-5%
COc1ccc(CCCc2nnc(SCC(=O)Nc3ccc(Cl)cc3)o2)cc1,21µM*,2%,-1%,i,0%,u
Cc1ccc(Cl)cc1-n1ncc2c(NCCCc3ccccc3)ncnc21,x,-39%,u,32µM*,u,u
CC1(C)C(=O)Nc2ccccc2N1C(=O)COc1ccccc1C#N,-1%,-12%,-6%,i,0%,-1%
CCN(CC)c1ccc(NC(=O)Cn2cc3c(n2)CCC(C)C3)c(C)c1 (stereo unspecified),13µM*,-18%,14%,i,-19%,-22%
O=S(=O)(c1ccccc1)c1cnc(-c2cccnc2)nc1-c1ccccc1,10%,9%,-3%,i,0%,2%
SMILES,Nrf2 inh,HepG2 viability,TGFb SMAD3 inh,ATXN viability,A549 viability,ATXN2 expr inh
COc1ccc(S(=O)(=O)N2CCC(C)CC2)cc1OC,5%,-5%,0%,i,11%,x
COc1ccc(NC(=S)NC(=O)/C=C/c2cccs2)cc1,15%,0%,-12%,i,-2%,x
COc1ccc2cc(CCNC(=O)c3cc4ccccc4o3)c(=O)[nH]c2c1,10µM*,-13%,-11%,u,-11%,-15%
CCCCOc1cccc(OCC(=O)Nc2nc3ccccc3[nH]2)c1,25%,13µM*,14µM*,i,u,-17%
O=C(COc1ccc(Cl)cc1)Nc1sc2c(c1C(=O)Nc1cccc(Cl)c1)CCCC2,u,-1%,-1%,x,-3%,x
COc1ccc(NC(=O)CSc2ncc(-c3ccc(F)cc3)n2Cc2ccco2)cc1,16µM*,-44%,u,i,-17%,-17%
C(=NN1CCCCCC1)c1ccc2ccccc2n1,18µM*,-20%,-9%,i,-10%,u
CC(C)N1CCc2c(sc(NC(=O)c3ccc4ccccc4c3)c2C(N)=O)C1,3%,11µM*,7%,i,-9%,-23%
COc1ccc2c(c1OC)CN1CCc3cc4c(cc3[C@@H]1[C@@H]2O)OCO4,6%,-20%,20%,i,-2%,2%
COc1ccc(-c2c(C)nc3c(-c4ccccn4)cnn3c2N)cc1,u,-37%,11µM*,i,0%,48%
COc1ccc(C)cc1NC(=O)C(Sc1nnc(-c2ccncc2)n1-c1ccc(Cl)cc1)c1ccccc1 (stereo unspecified),26µM*,-19%,u,i,-1%,u
CN(C)/C(CN1CCN(C=O)CC1)=C1\N=C(c2ccccc2)OC1=O,23µM*,-5%,-32%,i,2%,-15%
OC(c1cccc(Cl)c1)c1nc(-c2ccc(F)c(Cl)c2)cs1 (stereo unspecified),x,-59%,u,i,x,7%
O=C(NNC(=S)Nc1ccccc1)c1cc(Br)ccc1Cl,3%,-16%,14µM*,i,3%,7%
COc1ccc(CN2CCN(C(c3ccc(F)cc3)c3ccc(F)cc3)CC2)c(OC)c1OC,u,-28%,u,u,u,40µM*!
